Assay outcomes (PubChem)
TRAIL sens C8: caspase-8 TRAIL sensitization; hit rate 1% among 360,000; NB7+C8 cells + TRAIL, ATPlite viability luminescence; inhibition (viability loss, TRAIL sensitization), % at 10 µM;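 active = compounds causing at least 50% loss of cell viability in the single-dose screen, relative to plate controls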
SENP6 inh: SENP6 protease inhibition; Q9GZR1; Recombinant SENP6 catalytic domain, aminoluciferin luminescence; inhibition, % at 10 µM; hit rate 1.8% among 330,000; AID 2599;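 active = inhibition above about 50% at the single tested dose, limit read from the data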;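 also: plate controls were DMSO wells with enzyme for no effect and DMSO wells lacking enzyme for full effect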
PPC-1+TRAIL kill: compounds killing PPC-1 cancer cells with TRAIL present (potentiator screen, no TRAIL-free arm) | PPC-1 cells + TRAIL, ATPLite viability luminescence | cell killing (% activity), % at 4 µM or 5 µM | hit rate 0.41% among 220,000;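 active = cell killing above 50% in the first pass at 4 µM, then a duplicate retest at 5 µM averaging 50% or more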;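 also: plate controls were cells with TRAIL plus DMSO for no effect and medium-only wells lacking cells for full effect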
SENP8 block-1: SENP8 protease inhibition; hit rate 1.2% among 330,000; Q96LD8; purified SENP8, Z-RLRGG-aminoluciferin cleavage, luminescence; inhibition, % at 10 µM; in the data active = inhibition above about 50%
Target sequence (Q96LD8 whole entry, looked up): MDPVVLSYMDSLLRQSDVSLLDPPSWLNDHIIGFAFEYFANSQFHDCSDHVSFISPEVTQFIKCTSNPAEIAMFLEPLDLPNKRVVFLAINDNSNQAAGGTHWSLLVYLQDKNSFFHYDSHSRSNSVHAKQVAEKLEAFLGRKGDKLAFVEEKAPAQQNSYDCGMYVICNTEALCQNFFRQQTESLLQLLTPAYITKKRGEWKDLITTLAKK
SENP7 inh: SENP7 protease inhibition; recombinant SENP7, Z-RLRGG-aminoluciferin luminescence, 40 min; Q9BQF6; hit rate 1.5% among 330,000; inhibition, % at 5 µM;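 active = inhibition above about 50% at the single test dose, limit read from the data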;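 also: plate controls were DMSO with enzyme for no effect and no enzyme buffer wells for full effect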
Target sequence (Q9BQF6 706-1050 limits assumed): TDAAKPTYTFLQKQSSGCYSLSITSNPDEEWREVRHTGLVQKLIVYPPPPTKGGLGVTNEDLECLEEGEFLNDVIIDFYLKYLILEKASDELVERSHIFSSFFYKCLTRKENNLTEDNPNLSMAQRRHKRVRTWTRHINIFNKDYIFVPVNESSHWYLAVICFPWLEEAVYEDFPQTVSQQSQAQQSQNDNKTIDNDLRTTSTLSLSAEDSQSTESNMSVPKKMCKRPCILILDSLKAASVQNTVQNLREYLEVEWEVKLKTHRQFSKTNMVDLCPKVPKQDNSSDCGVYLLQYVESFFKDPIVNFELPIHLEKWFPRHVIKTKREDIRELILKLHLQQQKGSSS
SENP8 block-2: inhibitors of human SENP8 protease | Q96LD8 | recombinant SENP8, Nedd8 substrate fluorescence | inhibition, % at 20 µM | hit rate 0.64% among 360,000 | AID 602440; in the data active = inhibition mostly above about 40%, no sharp cut-off; inactive = mostly below about 27%
SENP8 conf: human SENP8 inhibition, confirmed; shares compounds with SENP7 inh; Recombinant SENP8, Z-RLRGG-aminoluciferin luminescence, 60 min; inhibition, % at 12.5 µM; hit rate 40% among 6,200; AID 488912;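 active = mean inhibition across replicates above about 50%, limit read from the data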
SENP6 conf: confirmation of human SENP6 protease inhibitors; shares compounds with SENP7 inh; recombinant SENP6, Z-RLRGG-aminoluciferin luminescence; inhibition, % at 12.5 µM; hit rate 58% among 6,200; AID 488915
SENP7 confirm: confirmation of human SENP7 protease inhibitors | inhibition, % at 12.5 µM | hit rate 69% among 6,200 | shares compounds with SENP7 inh | recombinant SENP7, Z-RLRGG-aminoluciferin luminescence, 40 min
Casp3 select: caspase-3 inhibition (SENP selectivity assay) | shares compounds with SENP7 inh | purified caspase-3, Z-DEVD-aminoluciferin luminescence, 60 min | inhibition, % at 12.5 µM | hit rate 60% among 6,200 | AID 488918;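 active = mean inhibition above about 50%, limit read from the data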;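 also: plate controls were enzyme with DMSO for no effect and wells without caspase-3 for full effect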
SENP luc ctr: counter-screen for SENP inhibitors: luminescence interference | shares compounds with SENP7 inh | inhibition, % at 12.5 µM | AID 488919 | hit rate 39% among 6,200 | Pre-incubated SENP8/Z-RLRGG-aminoluciferin, luciferase luminescence interference;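 active = mean inhibition above about 50% when retested at one dose, limit read from the data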;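 also: plate controls were DMSO wells with completed reaction for no effect and substrate without enzyme for full effect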
The depositor's hits bear a star; · = no result shown. Most compounds without a hit are left out; they make up all but 3% or so of the library.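 The calls were made as follows, unless noted: active = mean inhibition above about 50% in the one-dose retest (limit read from the data); inactive = the rest.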

SMILES	TRAIL sens C8	SENP6 inh	PPC-1+TRAIL kill	SENP8 block-1	SENP7 inh	SENP8 block-2	SENP8 conf	SENP6 conf	SENP7 confirm	Casp3 select	SENP luc ctr
Cc1cc(C=C2C(=O)c3ccccc3C2=O)c(C)n1-c1cccc(C(=O)O)c1	12	91*	-1	90*	51*	-9	97*	98*	101*	95*	92*
CN(C)c1ccc(-c2cc3ccccc3c(=O)o2)cc1	57*	77*	·	84*	66*	-498	20	21	27	36	15
Cc1c([N+](=O)[O-])c(C(=O)Nc2ccc3c(c2)OCCO3)nn1C	5	75*	23	42	73*	12	68*	66*	87*	89*	72*
N#CC1=C(N)N2C(=C(C#N)C1c1ccc(Br)cc1)Nc1ccccc12 (stereo not given)	·	-7	4	-1	-5	·	·	·	·	·	·
COc1ccc(NC(=O)COC(=O)CCCc2c[nH]c3ccccc23)cc1OC	-3	-11	10	2	2	11	·	·	·	·	·
COc1ccc(N=Nc2ccc(CO)cc2)cc1	25	51*	·	40	66*	29	61*	58*	83*	60*	47
COc1ccc(/C=N/N=C(\N)c2nonc2N)cc1OC	4	17	-3	11	26	13	·	·	·	·	·
O=C(COc1ccc(Cl)cc1Cl)Nc1cccc(-c2ccc(N3CCOCC3)nn2)c1	39	2	·	-6	76*	-24	8	9	-3	5	-1
Cc1ccc(C(=O)N=c2sccn2C)cc1C	20	82*	·	67*	83*	-195	70*	70*	94*	86*	81*
O=C(CCS(=O)(=O)Cc1ccccc1)Nc1ncc([N+](=O)[O-])s1	-4	88*	·	84*	83*	7	-1	83*	97*	71*	82*
O=c1c(-c2ccco2)nc2ccccc2n1C(CCc1ccccc1)c1nc2ccccc2[nH]1 (stereo not given)	1	·	·	·	·	-454	·	·	·	·	·
COc1ccc2cc(C(c3nnnn3C3CCCC3)N3CCc4ccccc4C3)c(=O)[nH]c2c1 (stereo not given)	-7	13	-25	66*	74*	-275	5	9	2	-3	-4
COc1ccc(C(=O)/C=C/Nc2ccc([N+](=O)[O-])cc2C)c(OC)c1	14	-2	9	-22	-7	-48	·	·	·	·	·
CNS(=O)(=O)c1cn(CC(=O)NCc2ccc(N(C)C)cc2)cc1S(=O)(=O)NC	-6	-8	·	0	-2	-1	·	·	·	·	·
CC(=O)Oc1ccc2c(=O)c(-c3nc4ccccc4s3)coc2c1	69*	98*	37	94*	99*	-112	45	39	30	72*	51*
Cc1ccc(S(=O)(=O)Nc2ccc(NC(=O)c3c(F)c(F)c(F)c(F)c3F)cc2)cc1	-4	-20	11	-10	-16	5	·	·	·	·	·
Cc1ccccc1C(=O)Oc1ccc2ccc(O)cc2c1	-2	73*	·	59*	59*	2	50	76*	84*	25	24
COc1ccc(Nc2ncnc3c2c(C)c(C)n3CCCN(C)C)cc1	1	5	·	-4	0	-49	·	·	·	·	·
Cc1ccccc1-c1csc(C(O)c2cccnc2)n1 (stereo not given)	-17	·	·	·	·	-5	·	·	·	·	·
FC(F)(F)Oc1ccc(Nc2nc3ccccc3o2)cc1	1	41	-17	4	23	13	·	·	·	·	·
Cc1ccnc(NC(=O)c2ccc(Cl)s2)c1	39	76*	·	67*	72*	6	76*	75*	93*	86*	77*
COc1ccc(N2CCN(C(=O)COC(=O)CCc3ccccc3)CC2)cc1	-7	15	·	-1	2	25	·	·	·	·	·
Cc1sc2ncnc(N3CCN(Cc4ccccc4)CC3)c2c1-c1ccc(F)cc1	15	-10	·	7	-1	2	·	·	·	·	·
COc1cccc(/C=N/NC(=O)c2ccccc2NC(=O)c2ccco2)c1OC	4	-13	-1	-7	0	-48	·	·	·	·	·
Nc1ccc(C2=Nc3cccc4cccc(c34)N2)cc1	2	·	1	·	·	11	·	·	·	·	·
SMILES	TRAIL sens C8	SENP6 inh	PPC-1+TRAIL kill	SENP8 block-1	SENP7 inh	SENP8 block-2	SENP8 conf	SENP6 conf	SENP7 confirm	Casp3 select	SENP luc ctr
COc1ccc(C(=O)Nc2nc3ccc(S(C)(=O)=O)cc3s2)cc1	11	12	42	4	2	-218	·	·	·	·	·
CN(C)c1ccc(/C=C2\CCCCC2=O)cc1	9	62*	36	48	63*	-24	46	62*	81*	60*	29
COc1ccc(NC(=O)c2cc3ccccc3cc2O)cc1	30	51*	·	50	13	20	25	33	88*	44	8
Cc1cc(NCc2ccccn2)ccc1Br	2	47	5	39	53*	11	43	40	69*	39	52*
COc1cccc(NC(=O)c2ccc(NC(=O)C(C)(C)C)cc2)c1	16	73*	16	37	72*	27	71*	66*	86*	82*	70*
CC1CCCN(C2=C(NS(=O)(=O)c3ccc(Br)cc3)C(=O)c3ccccc3C2=O)C1 (stereo not given)	12	38	·	5	20	36	·	·	·	·	·
Nc1ccc2oc(-c3cccc(Br)c3)nc2c1	20	90*	20	82*	90*	-428	58*	82*	98*	74*	45
C/C(=N\OCc1cccc(C(=O)O)c1)c1ccc(Cl)cc1	25	97*	8	97*	101*	21	99*	100*	103*	97*	98*
CC(Oc1ccc(C(=O)c2ccc(F)cc2)cc1)C(=O)N1CCOCC1 (stereo not given)	15	3	·	7	-4	10	·	·	·	·	·
COC(=O)[C@H](CCSC)NC(=O)N1CCN(Cc2ccccc2)CC1	-11	3	-4	-9	-3	4	·	·	·	·	·
O=C(Nc1nc2c(s1)C(=O)CCC2)c1ccccc1	27	97*	42	95*	97*	-29	97*	98*	101*	97*	96*
CCOC(=O)CN(C(=O)c1snc(C(N)=O)c1N)C(C(=O)NCCC(C)C)c1ccc(C)cc1 (stereo not given)	-13	·	·	·	·	-275	·	·	·	·	·
Cc1csc(NC(=O)c2cnc3ccccc3n2)n1	40	20	·	2	12	4	·	·	·	·	·
CSc1ncccc1C(=O)OCc1ccccc1	5	54*	-12	26	18	21	9	19	60*	32	32
